Among the data in PubChem BioAssay (NCI) are growth inhibition values, retold here.

Compounds without any hit were thinned out: in the full panel of roughly 79,000, 15% have a hit. Values without a mark were called inactive. The source made the active and inactive calls. No stated cut-off is given here; in the data, active means growth inhibition above about 70%; inactive means the rest.

Assay [1] is described as follows: NCI Yeast Anticancer Drug Screen. Data for the rad50 strain (AID 155).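 Further: 0% = growth of vehicle-only cultures of the same strain.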 The conditions noted are these: S. cerevisiae rad50 strain growth inhibition, active compounds read high. In short, it runs like this:
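Yeast carrying a defined DNA repair defect were exposed to test compounds, and growth was compared with vehicle-treated controls to give percent inhibition.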

The nature of assay [2]: NCI Yeast Anticancer Drug Screen. Data for the mec2-1 strain (AID 157). Conditions: S. cerevisiae mec2-1 strain, active compounds read high. In short, it runs like this:
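Each compound was tested on mec2-1 yeast, a strain altered in DNA damage repair or cell cycle control. Growth inhibition is reported relative to vehicle.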

Assay [3] can be described thus: NCI Yeast Anticancer Drug Screen. Data for the sgs1 mgt1 strain (AID 161).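 Further: 0% = growth of cultures given vehicle only.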 The conditions noted are these: S. cerevisiae sgs1 mgt1 strain, active compounds read high. In short, it runs like this:
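Genetically altered yeast, compound exposure, growth inhibition relative to vehicle.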

Assay [4] is described as follows: NCI Yeast Anticancer Drug Screen. Data for the cln2 rad14 strain (AID 165).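 Further: 0% = growth equal to vehicle treated cultures.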 Conditions: S. cerevisiae cln2 rad14 strain, active compounds read high. The method, boiled down: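 Test compounds were added to cln2 rad14 yeast cultures; inhibition of growth was then determined by comparison with vehicle treatment.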
Assay [5] can be described thus: NCI Yeast Anticancer Drug Screen. Data for the bub3 strain (AID 167). The conditions noted are these: S. cerevisiae bub3 mutant strain, active compounds read high. The method, boiled down:
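Compounds were applied to a genetically altered yeast strain carrying a cell-cycle control defect. Growth inhibition was scored against vehicle-treated controls.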

Assay [6] in a line: NCI Yeast Anticancer Drug Screen. Data for the mlh1 rad18 strain (AID 175). Conditions: S. cerevisiae mlh1 rad18 strain growth inhibition, active compounds read high. In short, it runs like this:
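Inhibition values reflect reduced growth of mutant yeast versus vehicle-treated controls following compound exposure; the mutations affect DNA damage repair.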

Setting [7] is: at 5.0 µM (retest, dose inferred, filed as 0.5).
Setting [8] is: at 50.0 µM (retest, dose inferred, filed as 5.0).

Consider `CCN(CC)CCOc1c(I)cc(I)cc1I`, for which the growth inhibition was 2% in assay [1] (setting [7]); 98% (active) in assay [1] (setting [8]); 84.3% (active) in assay [1] (at 50.0 µM); 0% in assay [2] (setting [7]); 98% (active) in assay [2] (setting [8]); 82.4% (active) in assay [2] (at 50.0 µM). Besides, the growth inhibition in assay [3] (setting [7]) was 12%; in assay [3] (setting [8]) it was 99% (active); in assay [3] (at 50.0 µM) it was 96.5% (active); in assay [4] (setting [7]), 7%; in assay [4] (setting [8]), 98% (active); in assay [4] (at 50.0 µM), 98.2% (active). Also, the growth inhibition in assay [5] (setting [7]) is 6%; in assay [5] (setting [8]) it was 98% (active); in assay [5] (at 50.0 µM), 84.8% (active); in assay [6] (setting [7]), 1%; in assay [6] (setting [8]), 99% (active); in assay [6] (at 50.0 µM), 99.2% (active).
With `CC(=O)C(=C(I)I)c1ccccc1`, the growth inhibition was -20% in assay [1] (setting [7]); 71% (active) in assay [1] (setting [8]); 51.6% in assay [1] (at 50.0 µM); -21% in assay [2] (setting [7]); 89% (active) in assay [2] (setting [8]); 55% in assay [2] (at 50.0 µM). Besides, the growth inhibition was -27% in assay [3] (setting [7]); 93% (active) in assay [3] (setting [8]); 73.7% (active) in assay [3] (at 50.0 µM); 8% in assay [4] (setting [7]); 34% in assay [4] (setting [8]); 30.8% in assay [4] (at 50.0 µM). In addition, the growth inhibition is -34% in assay [5] (setting [7]); 83% (active) in assay [5] (setting [8]); 33.4% in assay [5] (at 50.0 µM); -28% in assay [6] (setting [7]); 80% (active) in assay [6] (setting [8]); 24.2% in assay [6] (at 50.0 µM).
For `Cc1ccccc1C1c2c(C)cccc2C(=O)CC1CC(=O)O` (configuration not stated), the growth inhibition in assay [1] (setting [7]) was 4%; in assay [1] (setting [8]), 60%; in assay [1] (at 50.0 µM) it was 58%; in assay [2] (setting [7]), 1%; in assay [2] (setting [8]) it was 72% (active); in assay [2] (at 50.0 µM) it was 81.5% (active). The growth inhibition in assay [3] (setting [7]) is -1%; in assay [3] (setting [8]), 75% (active); in assay [3] (at 50.0 µM), 82.3% (active); in assay [4] (setting [7]), -41%; in assay [4] (setting [8]), 70% (active); in assay [4] (at 50.0 µM), 13.3%. Also, the growth inhibition was 6% in assay [5] (setting [7]); 67% in assay [5] (setting [8]); 70% (active) in assay [5] (at 50.0 µM); 8% in assay [6] (setting [7]); 83% (active) in assay [6] (setting [8]); 81.6% (active) in assay [6] (at 50.0 µM).
`CCc1cccc(CC)c1Nc1nc2c(s1)C(=O)c1ccccc1C2=O`: the growth inhibition in assay [1] (setting [7]) is 100% (active); in assay [1] (setting [8]) it was 99% (active); in assay [1] (at 50.0 µM) it was 89.5% (active); in assay [2] (setting [7]), 100% (active); in assay [2] (setting [8]) it was 99% (active); in assay [2] (at 50.0 µM), 91.9% (active). The growth inhibition in assay [3] (setting [7]) was 100% (active); in assay [3] (setting [8]), 99% (active); in assay [3] (at 50.0 µM), 92.7% (active); in assay [4] (setting [7]) it was 87% (active); in assay [4] (setting [8]) it was 98% (active); in assay [4] (at 50.0 µM), 90.3% (active). In addition, the growth inhibition in assay [5] (setting [7]) was 100% (active); in assay [5] (setting [8]), 99% (active); in assay [5] (at 50.0 µM), 92.2% (active); in assay [6] (setting [7]), 99% (active); in assay [6] (setting [8]), 98% (active); in assay [6] (at 50.0 µM), 90.8% (active).
On to `CCCCCC(C)(O)C#CC(C)(O)CCCCC` (configuration not stated), for which the growth inhibition in assay [1] (setting [7]) is 2%; in assay [1] (setting [8]), 99% (active); in assay [1] (at 50.0 µM), 38.8%; in assay [2] (setting [7]), 5%; in assay [2] (setting [8]), 99% (active); in assay [2] (at 50.0 µM), 4.55%. Further, the growth inhibition in assay [3] (setting [7]) was 1%; in assay [3] (setting [8]) it was 99% (active); in assay [3] (at 50.0 µM), 30.7%; in assay [4] (setting [7]) it was 5%; in assay [4] (setting [8]), 98% (active); in assay [4] (at 50.0 µM) it was 75.7% (active). Besides, the growth inhibition is 3% in assay [5] (setting [7]); 96% (active) in assay [5] (setting [8]); 21.3% in assay [5] (at 50.0 µM); 2% in assay [6] (setting [7]); 99% (active) in assay [6] (setting [8]); 26.7% in assay [6] (at 50.0 µM).
On to `CCCCCCCCCCCCCCCC(=O)NCC[N+](C)(CC)CC`, for which the growth inhibition in assay [1] (setting [7]) is -32%; in assay [1] (setting [8]) it was 0%; in assay [1] (at 50.0 µM), 57.4%; in assay [2] (setting [7]), -6%; in assay [2] (setting [8]), -11%; in assay [2] (at 50.0 µM), 27.4%. The growth inhibition in assay [3] (setting [7]) was -4%; in assay [3] (setting [8]), 30%; in assay [3] (at 50.0 µM), 72.2% (active); in assay [4] (setting [7]) it was 1%; in assay [4] (setting [8]), -15%; in assay [4] (at 50.0 µM), 17.9%. Also, the growth inhibition in assay [5] (setting [7]) was 2%; in assay [5] (setting [8]) it was 19%; in assay [5] (at 50.0 µM), 10.5%; in assay [6] (setting [7]) it was -8%; in assay [6] (setting [8]), 7%; in assay [6] (at 50.0 µM) it was 29.5%.
For `CN(C)CCCNc1cc(/C=C/c2ccc([N+](=O)[O-])cc2)nc2ccccc12`, the growth inhibition in assay [1] (setting [7]) was -6%; in assay [1] (setting [8]) it was 70% (active); in assay [1] (at 50.0 µM) it was 80.8% (active); in assay [2] (setting [7]) it was -3%; in assay [2] (setting [8]), 38%; in assay [2] (at 50.0 µM), 68.5%. Also, the growth inhibition in assay [3] (setting [7]) is -2%; in assay [3] (setting [8]), 60%; in assay [3] (at 50.0 µM) it was 86.3% (active); in assay [4] (setting [7]), -4%; in assay [4] (setting [8]), 64%; in assay [4] (at 50.0 µM), 39.1%. Further, the growth inhibition is -6% in assay [5] (setting [7]); 45% in assay [5] (setting [8]); 60.9% in assay [5] (at 50.0 µM); -3% in assay [6] (setting [7]); 56% in assay [6] (setting [8]); 91.1% (active) in assay [6] (at 50.0 µM).
On to `CCOc1c(N=Nc2ccc(OC)cc2)c(-c2ccccc2)nn1C(N)=S`, for which the growth inhibition in assay [1] (setting [7]) was 4%; in assay [1] (setting [8]) it was 36%; in assay [1] (at 50.0 µM) it was 12.3%; in assay [2] (setting [7]), -2%; in assay [2] (setting [8]) it was 34%; in assay [2] (at 50.0 µM), 38%. Also, the growth inhibition in assay [3] (setting [7]) was 10%; in assay [3] (setting [8]), 73% (active); in assay [3] (at 50.0 µM), 25.8%; in assay [4] (setting [7]), 6%; in assay [4] (setting [8]), 9%; in assay [4] (at 50.0 µM), 3.1%. Further, the growth inhibition was 3% in assay [5] (setting [7]); 71% (active) in assay [5] (setting [8]); 70.2% (active) in assay [5] (at 50.0 µM); 0% in assay [6] (setting [7]); 27% in assay [6] (setting [8]); 23.9% in assay [6] (at 50.0 µM).
On to `[N-]=[N+]=Nc1c([N+](=O)[O-])c(=O)n(-c2ccccc2)c2ccccc12`, for which the growth inhibition in assay [1] (setting [7]) is -8%; in assay [1] (setting [8]), 34%; in assay [1] (at 50.0 µM), 65.1%; in assay [2] (setting [7]) it was -3%; in assay [2] (setting [8]), 54%; in assay [2] (at 50.0 µM) it was 67.3%. In addition, the growth inhibition in assay [3] (setting [7]) was 0%; in assay [3] (setting [8]), 32%; in assay [3] (at 50.0 µM), 70% (active); in assay [4] (setting [7]), 27%; in assay [4] (setting [8]), 21%; in assay [4] (at 50.0 µM) it was 46.9%. The growth inhibition in assay [5] (setting [7]) is -21%; in assay [5] (setting [8]), 62%; in assay [5] (at 50.0 µM) it was 61%; in assay [6] (setting [7]) it was 4%; in assay [6] (setting [8]), 57%; in assay [6] (at 50.0 µM), 68.2%.
